# Data taken from PubChem BioAssay.
# Active and inactive are the calls of the source. Unless noted, the rule behind the calls is not given here.
# Columns and labels:
# [1] = resazurin metabolic signal in HepG2 cells – cell-based, resazurin fluorescence, 24 h, PK04 Diversity Set, profiling panel (AID 1172); details: HepG2 viability, higher = more signal
# [2] = budding yeast growth changes without added modifier – OD600, strain BY4716, 24 h, basal condition, primary screen (AID 1173); details: S. cerevisiae BY4716 growth, OD600, 24 h; higher = more signal, called active from +8 up or from −8 down
# [3] = viability profiling in MM1S myeloma cells – cell-based, resazurin fluorescence, basal, 24 h, PK04 Diversity Set, profiling panel (AID 1174); details: higher = more signal, called active from +8 up or from −8 down;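 note: MM1S multiple myeloma cell line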
# [4] = biological target: Dihydroorotate dehydrogenase (quinone), mitochondrial (Plasmodium falciparum (isolate 3D7)) (UniProt Q08210); assay: inhibition of P. falciparum DHODH – biochemical, C-terminal His tag, absorbance 600 nm, primary screen (AID 1175); details: PfDHODH enzyme, DCIP absorbance 600 nm; higher = more signal, called active from +8 up or from −8 down;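 note: recombinant parasite enzyme with a five histidine tag at its C terminus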
# [5] = inhibition of PAO1 biofilm formation – strain PAO1, LB-PBS medium, absorbance 600 nm, primary screen (AID 1176); details: P. aeruginosa PAO1 growth/biofilm, A600, 12 h; higher = more signal
# [6] = growth modulation of vineyard yeast isolate – strain RM11-1a, OD600, basal, 24 h, primary screen (AID 1177);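 note: cultures grown under basal conditions with no added stressor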; details: S. cerevisiae RM11-1a growth, OD600, 24 h; higher = more signal, called active from +8 up or from −8 down
# [7] = growth of efflux-deficient E. coli DRC39 – strain DRC39, OD650, 24 h, E. coli filamentation inducers, primary screen (AID 1178);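 note: growth measured as culture turbidity by optical density at 650 nm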; details: E. coli DRC39 acrAB, higher = more signal, called active from +8 up or from −8 down
# [8] = growth of efflux-deficient E. coli DRC39 – strain DRC39, OD650, 48 h, E. coli filamentation inducers, primary screen (AID 1179);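 note: screen aims at cell division blockers that make cells filament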; details: E. coli DRC39 delta-acrAB growth, higher = more signal, called active from +8 up or from −8 down
# [9] = viability profiling in RPMI8226 myeloma cells – cell-based, resazurin fluorescence, basal, 24 h, PK04 Diversity Set, profiling panel (AID 1180); details: higher = more signal;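 note: RPMI8826 multiple myeloma cell line at 5000 cells per well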
# [10] = biological target: E3 ubiquitin-protein ligase XIAP (Homo sapiens) (UniProt P98170); assay: small molecules binding XIAP protein – biophysical, small-molecule microarray, fluorescence 635 nm, primary screen (AID 1181); details: higher = more signal;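 note: score merges 667 nm emission and signal to noise over triplicate slides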
# [11] = tested on: XIP peptide (Xip251-270) binding; assay: XIP fragment 251-270 binding compounds – biochemical, small-molecule microarray, fluorescence 635/667 nm, 0.1 µg/mL protein, primary screen (AID 1182); details: fluorescent protein binding, 635 nm, higher = more signal, called active from +8 up or from −8 down
# XIP peptide (Xip251-270) = assay: compounds binding XIP fragment 251-270 – biochemical, small-molecule microarray, fluorescence 635/667 nm, 0.5 µg/mL protein, primary screen (AID 1183); details: fluorescence 635 nm, higher = more signal
# [12] = blood-stage malaria parasite viability loss – strain 3D7, DAPI fluorescence, 100 nL, primary screen (AID 1184);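 note: parasites grown inside human red blood cells in medium with human serum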; details: P. falciparum 3D7 growth, 3 d, higher = more signal
# [13] = biological target: Homeobox protein Hox-A13 (Mus musculus) (UniProt Q62424); assay: disruptors of Hoxa13 oligonucleotide interaction – biochemical, fluorescence polarization, labeled oligonucleotide, primary screen (AID 1185); details: Hoxa13:DNA binding, 15 min, higher = more signal, called active from +8 up or from −8 down
# [14] = blockers of DNA damage checkpoint Chk1 activation – imaging, HeLa, hydroxyurea, phospho-Chk1 antibody, percent positive cells, primary screen (AID 1186); details: hydroxyurea-induced phospho-Chk1 immunofluorescence imaging, higher = more signal
# [15] = blockers of DNA damage checkpoint Chk1 activation – imaging, HeLa, hydroxyurea, phospho-Chk1 nuclear intensity, primary screen (AID 1187); details: hydroxyurea-induced phospho-Chk1 immunofluorescence imaging, higher = more signal
# Homeobox protein Hox-A13 (Mus musculus), sequence (Q62424 whole entry, looked up): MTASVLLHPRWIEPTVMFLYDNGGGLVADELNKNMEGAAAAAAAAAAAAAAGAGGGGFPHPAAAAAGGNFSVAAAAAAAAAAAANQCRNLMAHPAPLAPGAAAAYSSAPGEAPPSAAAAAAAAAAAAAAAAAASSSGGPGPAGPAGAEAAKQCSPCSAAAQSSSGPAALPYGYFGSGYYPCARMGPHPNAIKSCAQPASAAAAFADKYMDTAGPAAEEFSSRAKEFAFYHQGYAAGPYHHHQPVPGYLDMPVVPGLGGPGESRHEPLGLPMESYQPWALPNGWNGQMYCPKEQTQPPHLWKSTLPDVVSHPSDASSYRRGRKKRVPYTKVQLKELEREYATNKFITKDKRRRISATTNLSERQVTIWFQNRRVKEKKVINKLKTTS
# Dihydroorotate dehydrogenase (quinone), mitochondrial (Plasmodium falciparum (isolate 3D7)), sequence (Q08210 whole entry, looked up): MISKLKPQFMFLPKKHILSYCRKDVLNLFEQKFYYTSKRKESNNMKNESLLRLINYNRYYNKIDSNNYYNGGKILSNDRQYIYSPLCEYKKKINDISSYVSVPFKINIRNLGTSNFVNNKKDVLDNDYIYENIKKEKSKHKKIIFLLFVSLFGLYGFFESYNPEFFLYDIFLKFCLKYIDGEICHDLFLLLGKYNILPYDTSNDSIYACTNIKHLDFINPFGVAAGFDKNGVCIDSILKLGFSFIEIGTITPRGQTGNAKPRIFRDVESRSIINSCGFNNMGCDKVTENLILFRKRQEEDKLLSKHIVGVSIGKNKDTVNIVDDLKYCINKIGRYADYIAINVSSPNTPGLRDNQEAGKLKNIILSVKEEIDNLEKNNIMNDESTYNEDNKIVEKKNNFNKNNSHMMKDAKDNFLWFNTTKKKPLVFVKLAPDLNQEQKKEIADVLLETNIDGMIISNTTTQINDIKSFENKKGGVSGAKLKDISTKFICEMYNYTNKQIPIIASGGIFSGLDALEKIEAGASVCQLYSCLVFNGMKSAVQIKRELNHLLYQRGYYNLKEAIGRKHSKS
# E3 ubiquitin-protein ligase XIAP (Homo sapiens), sequence (P98170 whole entry, looked up, the tested form may be a part): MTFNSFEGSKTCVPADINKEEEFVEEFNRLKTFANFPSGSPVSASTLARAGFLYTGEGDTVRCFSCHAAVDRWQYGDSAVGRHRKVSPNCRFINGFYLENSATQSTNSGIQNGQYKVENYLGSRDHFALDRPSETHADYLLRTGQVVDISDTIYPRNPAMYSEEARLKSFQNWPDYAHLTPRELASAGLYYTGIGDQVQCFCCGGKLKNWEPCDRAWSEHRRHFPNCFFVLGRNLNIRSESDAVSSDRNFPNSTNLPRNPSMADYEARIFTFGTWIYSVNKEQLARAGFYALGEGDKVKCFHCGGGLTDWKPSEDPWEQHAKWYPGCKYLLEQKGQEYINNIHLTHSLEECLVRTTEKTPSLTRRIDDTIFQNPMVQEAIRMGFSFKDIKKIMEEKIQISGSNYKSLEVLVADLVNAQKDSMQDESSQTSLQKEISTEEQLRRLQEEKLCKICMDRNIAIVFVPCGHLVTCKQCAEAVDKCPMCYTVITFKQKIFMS
Structure (SMILES),z-score [1],z-score [2],z-score [3],composite z-score [4],z-score [5],z-score [6],z-score [7],z-score [8],z-score [9],composite z-score [10],composite z-score [11],composite z-score (XIP peptide (Xip251-270)),z-score [12],z-score [13],z-score [14],z-score [15]
CCCCC(O)C1C=CC2C(=O)NC(=O)C2N1Nc1ccccn1 (centres undefined),-1.32,0.932 (inactive),-1.09 (inactive),0.487 (inactive),0.695 (inactive),0.369 (inactive),-0.576 (inactive),-0.529 (inactive),-1.07,0.117,-0.634 (inactive),0.146,0.993,-1.21 (inactive),0.846 (inactive),0.318 (inactive)
C=C(CCCC)C(=O)CC[C@H](OC(=O)c1cccnc1)c1ccc(CO)o1,-0.476,-1.58 (inactive),-0.464 (inactive),-0.826 (inactive),1.45 (inactive),-0.497 (inactive),-0.47 (inactive),-0.34 (inactive),-0.643,0.0343,0.437 (inactive),0.769,-0.198,-5.27 (inactive),0.242 (inactive),0.136 (inactive)
COCCOC(=O)N1C(=O)[C@@]2(c3ccccc31)[C@H](C(N)=O)[C@H]1C(=O)O[C@H](c3ccccc3)[C@H](c3ccccc3)N1[C@@H]2c1ccc(OCCO)cc1,1.35,1.75 (inactive),0.671 (inactive),-0.525 (inactive),-0.108 (inactive),1.96 (inactive),0.755 (inactive),0.094 (inactive),0.7,0.109,0.675 (inactive),0.638,0.0624,-4.49 (inactive),0.114 (inactive),-0.0135 (inactive)
COCCOC(=O)N1C(=O)[C@@]2(c3cc(C#CC4(O)CCCCCC4)ccc31)[C@H](c1ccc(OCCO)cc1)N1[C@H](c3ccccc3)[C@H](c3ccccc3)OC(=O)[C@H]1[C@@H]2C(N)=O,-0.776,0.581 (inactive),-3.25 (inactive),-0.259 (inactive),1.84 (inactive),1.89 (inactive),-0.236 (inactive),-0.635 (inactive),-3.62,-0.142,0.539 (inactive),0.849,-2.02,-1.87 (inactive),-0.0641 (inactive),-0.215 (inactive)
C=C(CC1([C@@H](NP(=O)(c2ccccc2)c2ccccc2)[C@H]2C[C@@H]2CCN(C(=O)OCC)S(=O)(=O)c2ccc(C)cc2)CC1)c1ccccc1,0.716,1.97 (inactive),-1.59 (inactive),0.0407 (inactive),0.687 (inactive),1.52 (inactive),0.104 (inactive),-0.194 (inactive),-1.05,0.303,0.43 (inactive),0.666,-1.75,-2.18 (inactive),-0.215 (inactive),-0.0171 (inactive)
CN(C)CCCC[C@@H]1NC(=O)[C@@H]2C[C@H](C(=O)NCCCCCCNC(=O)CS)[C@H](c3cccc(OCCO)c3)N2C1=O,-0.725,-0.103 (inactive),-0.196 (inactive),-0.264 (inactive),0.268 (inactive),-0.491 (inactive),0.303 (inactive),0.94 (inactive),0.117,-0.0052,0.602 (inactive),0.667,-0.391,-2.01 (inactive),0.134 (inactive),-0.332 (inactive)
COCCOC(=O)N1C(=O)[C@@]2(c3cc(C#CCC(C(=O)OC)C(=O)OC)ccc31)[C@H](C(N)=O)[C@H]1C(=O)O[C@H](c3ccccc3)[C@H](c3ccccc3)N1[C@@H]2c1ccc(OCCO)cc1,0.58,1.53 (inactive),-0.456 (inactive),-0.383 (inactive),2.88 (inactive),3.39 (inactive),0.71 (inactive),0.108 (inactive),-1.81,0.0251,0.572 (inactive),0.813,-2.07,-0.183 (inactive),-0.153 (inactive),0.0973 (inactive)
C=CCN1C(=O)[C@]2(O[C@H](CCO)[C@@H]([Si](C)(C)c3ccc(OC)cc3)[C@@H]2C)c2ccccc21,-2.84,-5.08 (inactive),-1.46 (inactive),0.0196 (inactive),0.225 (inactive),1.55 (inactive),-0.377 (inactive),-1.46 (inactive),-2.74,-0.144,0.0965 (inactive),0.193,-2.31,-6.69 (inactive),-1.17 (inactive),-1.58 (inactive)
CC(C)CNC(=O)[C@@H]1c2ccccc2C(=O)N(CC23CC4CC(CC(C4)C2)C3)[C@H]1c1ccc(CO)cc1,0.82,-1.17 (inactive),1.93 (inactive),-0.42 (inactive),-0.397 (inactive),-0.0966 (inactive),0.256 (inactive),0.339 (inactive),0.281,-0.13,0.41 (inactive),0.613,-2.11,-3.84 (inactive),-0.282 (inactive),-0.0264 (inactive)
Cc1ccc(S[C@]2(C(=O)NC3CC3)CC(=O)N(Cc3cc(C(F)(F)F)cc(C(F)(F)F)c3)[C@@H]2c2ccc(CO)cc2I)cc1,0.411,-5.11 (inactive),-2.78 (inactive),-3.55 (inactive),0.944 (inactive),-1.6 (inactive),0.0621 (inactive),0.108 (inactive),-2.23,0.723,0.102 (inactive),0.679,0.496,-2.13 (inactive),0.505 (inactive),0.924 (inactive)
O=C1OCCC=C[C@H]2OC34C=CCN(CCN5CCOCC5)C(=O)[C@H]3N(CCCO)C(=O)[C@@H]4C12 (some centres undefined),-0.368,-0.494 (inactive),-0.525 (inactive),0.394 (inactive),-0.481 (inactive),0.23 (inactive),-0.418 (inactive),-0.822 (inactive),-0.62,0.0143,0.186 (inactive),0.0388,-1.72,-3.86 (inactive),-0.46 (inactive),-0.374 (inactive)
CN(C)CCCC[C@@H]1NC(=O)[C@H]2C[C@@H](C(=O)O)[C@@H](c3cccc(OCCO)c3)N2C1=O,0.629,-1.12 (inactive),0.499 (inactive),-0.614 (inactive),-0.0185 (inactive),-0.452 (inactive),-0.0925 (inactive),-0.151 (inactive),0.546,0.332,0.432 (inactive),0.288,-0.133,-1.71 (inactive),-0.791 (inactive),-0.55 (inactive)
CCOC(=O)C1=C[C@@H](C(C)(C)C)N(S(=O)(=O)c2ccc(C)cc2)[C@H]1c1ccccc1Cl,-0.421,1.51 (inactive),-0.763 (inactive),0.0477 (inactive),0.188 (inactive),1.73 (inactive),-0.544 (inactive),-0.468 (inactive),-1.74,0.227,0.646 (inactive),0.705,-1.65,0.649 (inactive),0.271 (inactive),-0.0709 (inactive)
COCC(=C=CC[C@@H](O)c1ccc(OCCO)cc1)C[C@@H](O)COCc1ccccc1,0.948,-0.81 (inactive),0.891 (inactive),-2.32 (inactive),0.801 (inactive),-1.31 (inactive),0.789 (inactive),0.859 (inactive),0.804,0.24,0.705 (inactive),0.181,-2.96,-4.15 (inactive),-0.252 (inactive),0.483 (inactive)
COC(=O)[C@H](Cc1ccc(O)cc1)N1CC2=CCCC=C[C@@H]2[C@H]1[C@H](O)Cc1ccccc1,0.969,-2.95 (inactive),0.658 (inactive),-0.574 (inactive),0.106 (inactive),-0.889 (inactive),1.34 (inactive),1.34 (inactive),0.601,-0.219,-0.0324 (inactive),0.419,-1.63,-8.16 (active),-1.09 (inactive),-1.18 (inactive)
C[C@@H](OCc1ccccc1)C1NC(=O)[C@@]23C(=O)N[C@@H](Cc4ccccc4)C2[C@H](C)[C@@]2(C)O[C@H]2C3/C=C/C/C=C\CNC(=O)[C@H](Cc2ccccc2)NC1=O (some centres undefined),-0.515,-1.29 (inactive),-0.614 (inactive),-0.199 (inactive),0.0359 (inactive),-0.658 (inactive),2.13 (inactive),0.5 (inactive),-0.302,-0.0565,-0.0678 (inactive),-0.0412,-2.45,-5.7 (inactive),0.0781 (inactive),0.544 (inactive)
COc1ccc(CCNC(=O)[C@@]2(C)c3ccccc3C(=O)N(Cc3cc(C(F)(F)F)cc(C(F)(F)F)c3)[C@H]2c2ccc(CO)cc2)cc1,0.0945,0.256 (inactive),0.084 (inactive),-0.533 (inactive),0.773 (inactive),-0.147 (inactive),0.482 (inactive),0.282 (inactive),0.639,0.0512,0.517 (inactive),0.702,-1.88,-2.88 (inactive),-0.0741 (inactive),0.364 (inactive)
CC(c1ccccc1)C(O)C1C=CC2C(=O)N(c3ccccc3)C(=O)C2N1Nc1ccc(C#N)cc1 (centres undefined),0.142,-0.0091 (inactive),-1.24 (inactive),-0.0432 (inactive),0.695 (inactive),-0.977 (inactive),1.07 (inactive),1.83 (inactive),-0.008,0.332,0.235 (inactive),0.784,0.526,-1.21 (inactive),-0.325 (inactive),0.313 (inactive)
CCCCC(=C=CC[C@@H](O)c1ccc(OCCO)cc1)C[C@@H](O)c1ccccn1,-0.517,-1.12 (inactive),-0.769 (inactive),-8.71 (active),0.932 (inactive),0.43 (inactive),0.753 (inactive),0.239 (inactive),-0.541,0.133,0.0856 (inactive),-0.24,-0.979,-5.87 (inactive),0.784 (inactive),0.744 (inactive)
